{"source": "ChEMBL document CHEMBL1157539", "about": "“Thousands of chemical starting points for antimalarial lead identification” (Nature, 2010)", "note": "Values joined by “and” are separate entries in the source; they are usually repeats but may differ in a detail not shown here. Equal entries are not always repeated."}
{"test_system": "HepG2", "test": "GSK_TCMDC: Percent inhibition of human HepG2 cell line. Test compounds present at 10uM.", "type": "functional"}
{"smiles": "Cc1[nH]c2ccccc2c1C1=CCN(CCCCCC23CCCc4cccc(c42)NC3=O)CC1", "note": "(stereo not drawn)", "Inhibition": "11%"}
{"smiles": "CN(c1cc(NC(=O)c2cccs2)ccn1)C1CCN(Cc2ccccc2)CC1.O=C(O)C(F)(F)F", "Inhibition": "0%"}
{"smiles": "S=C(NCCc1ccc(Cl)cc1)N1CCC(CN2CCC(c3c[nH]c4ccccc34)CC2)CC1", "Inhibition": "31%"}
{"smiles": "Br.CCCCCCCSc1ccc(CC(C)NCC(O)c2cccc(Cl)c2)cc1", "note": "(stereo not drawn)", "Inhibition": "94%"}
{"smiles": "Cc1cc(NC(=O)[C@H](CC(C)C)Nc2ccc(C#N)c3ccccc23)ccc1F.O=C(O)C(F)(F)F", "Inhibition": "35%"}
{"smiles": "O=C(NC1CCC(CN2CCC(c3c[nH]c4ccccc34)CC2)CC1)c1cc2ccccc2s1", "note": "(stereo not drawn)", "Inhibition": "44%"}
{"smiles": "CCCCNC(c1ccc(Cl)cc1)C(O)c1ccc(Cl)cc1.Cl", "note": "(stereo not drawn)", "Inhibition": "13%"}
{"smiles": "O=C(/C=C/c1ccc(Cl)cc1)NC1CCC(CN2CCC(c3c[nH]c4ccccc34)CC2)CC1", "note": "(stereo not drawn)", "Inhibition": "40% and 39%"}
{"smiles": "CCCCCCC(CC)c1cc(O)c2c(c1)OC(C)(C)c1ccncc1-2.Cl", "note": "(stereo not drawn)", "Inhibition": "0%"}
{"smiles": "Oc1ccccc1CN1CCC(CCOC(c2ccccc2)c2ccc(Cl)cc2)CC1", "note": "(stereo not drawn)", "Inhibition": "19%"}
{"smiles": "CC(C)CNCc1cccc(-c2cccc(CN(C(=O)NC3CCCCC3)C3CCN(Cc4ccccc4)CC3)c2)c1.O=C(O)C(F)(F)F", "Inhibition": "32%"}
{"smiles": "COc1ccc(C(=O)C2CC2CN2CC=C(c3c[nH]c4ccccc34)CC2)cc1", "note": "(stereo not drawn)", "Inhibition": "12%"}
{"smiles": "CN(C)c1cccc(CCNCCc2c[nH]c3ccc(Cl)cc23)c1.O=C(O)C(=O)O", "Inhibition": "19%"}
{"smiles": "O=C(C=Cc1ccc(Br)cc1)NC1CCC(CN2CCC(c3c[nH]c4ccccc34)CC2)CC1", "note": "(stereo not drawn)", "Inhibition": "71%"}
{"smiles": "Cl.Fc1ccc2[nH]cc(CCN3CCC(CNCc4ccccc4)CC3)c2c1", "Inhibition": "67%"}
{"smiles": "CN(C)CCc1c[nH]c2ccc(C(=O)Nc3ccc(-c4ccncc4)cc3)cc12.O=C(O)CCC(=O)O", "Inhibition": "23%"}
{"smiles": "CCCCCCC(C)(C)c1cc(O)c2c(c1)OC(C)(C)c1ccncc1-2.Cl", "Inhibition": "4%"}
{"smiles": "CC[C@H]1CN2CC[C@H]1C[C@H]2[C@H](OC(=O)c1ccccc1)c1cc(C#N)nc2ccc(OC)cc12", "Inhibition": "19%"}
{"smiles": "CN1CC=C(C=Cc2c[nH]c3ccccc23)CC1", "Inhibition": "14%"}
{"smiles": "Cc1[nH]c2ccccc2c1C1=CCN(CCCCC2(C)C(=O)Nc3ccccc32)CC1", "note": "(stereo not drawn)", "Inhibition": "8%"}
{"smiles": "COc1ccc2[nH]cc(C3=CCN(CC4CC4C(=O)c4ccccc4)CC3)c2n1", "note": "(stereo not drawn)", "Inhibition": "22%"}
{"smiles": "O=C(/C=C/c1ccc(Cl)c(Cl)c1)N1CCC(CN2C3CCC2CC(c2c[nH]c4ccccc24)C3)CC1", "note": "(stereo not drawn)", "Inhibition": "84%"}
{"smiles": "Cc1[nH]c2ccccc2c1C1=CCN(CCN2CCOc3c(Br)cccc3C2=O)CC1", "Inhibition": "15%"}
{"smiles": "CC(=O)C1(c2ccccc2)CCN(CCC2(c3ccc(Cl)c(Cl)c3)CN(C(=O)C3CCCC3)CCO2)CC1", "note": "(stereo not drawn)", "Inhibition": "11%"}
{"smiles": "COc1cc(CN2CCN(c3ccnc(N(C)C4CCN(C)CC4)n3)CC2)cc(Cl)c1O", "Inhibition": "11%"}
{"smiles": "CC(C)CNCc1cccc(-c2cccc(CN(C(=O)Nc3ccccc3)C3CCN(Cc4ccccc4)CC3)c2)c1.O=C(O)C(F)(F)F", "Inhibition": "31%"}
{"smiles": "CN(c1cc(NC(=O)c2ccccc2)ccn1)C1CCN(Cc2cccc(F)c2)CC1.O=C(O)C(F)(F)F", "Inhibition": "0%"}
{"smiles": "CC[C@H]1CN2CC[C@H]1C[C@@H]2[C@H](O)c1ccnc2ccc(O)cc12", "Inhibition": "0%"}
{"smiles": "CSc1nccc(-c2ccc(S(=O)(=O)NC3CCC(CN4CCC(c5c[nH]c6ccccc56)CC4)CC3)s2)n1", "note": "(stereo not drawn)", "Inhibition": "61% and 36%"}
{"smiles": "CNCC(O)c1cc(Cl)c(Cl)cc1C.Cl", "note": "(stereo not drawn)", "Inhibition": "0%"}
{"smiles": "Cc1cc2ccc(CNCCc3ccccc3Br)cc2nc1N.Cl", "Inhibition": "0%"}
{"smiles": "COC(=O)/C=C/c1ccc(CC(C)NCC(O)c2cccc(C(F)(F)F)c2)cc1", "note": "(stereo not drawn)", "Inhibition": "16%"}
{"smiles": "CC(NC(C)(C)C)C(O)c1ccc(Cl)c(C(F)(F)F)c1.Cl", "note": "(stereo not drawn)", "Inhibition": "0%"}
{"smiles": "O=C(CCC(=O)c1ccc2c3c(cccc13)CC2)NC1CCC(CN2CCC(c3c[nH]c4ccccc34)CC2)CC1", "note": "(stereo not drawn)", "Inhibition": "34%"}
{"smiles": "COc1cccc(C(=O)C2CC2CN2CC=C(c3c(C)[nH]c4ccccc34)CC2)c1", "note": "(stereo not drawn)", "Inhibition": "13%"}
{"smiles": "COc1cccc(C(=O)C2CC2CN2CC=C(c3c[nH]c4ccc(OC)nc34)CC2)c1", "note": "(stereo not drawn)", "Inhibition": "8%"}
{"smiles": "CCCN(CCC)CCOC(=O)C(OCC)(c1ccccc1)c1ccccc1", "Inhibition": "0%"}
{"smiles": "CC(=O)Nc1ccc(OCCN(CC(F)(F)F)c2ccc(C#N)cc2C(F)(F)F)cc1", "Inhibition": "0%"}
